According to PubChem BioAssay (NCATS):
Inconclusive results are not listed. Active and inactive are the calls of the source. Unless noted, calls follow the shape of the dose curve; as a rule, active = well fitted curve in the direction sought with a large enough effect; inconclusive = small, poorly fitted or top-dose-only effect, or another doubt; inactive = no such curve, though single readings can be large; an effect the other way counts as inactive or inconclusive.

Tests used:
[1] = qHTS for Inhibitors of the Functional Ribonucleoprotein Complex (vRNP) of Lassa (LASV) Arenavirus: LASV Primary Screen - GLuc reporter signal (AID 1347082; calls by dose curve; tested in HEK293 reporter line; also: series mostly up to about 57 µM; nearly all actives have a fitted effect of over 60% in size)
[2] = qHTS for Inhibitors of the Functional Ribonucleoprotein Complex (vRNP) of Lassa (LASV) Arenavirus: Viability assay - alamar blue signal for LASV Primary Screen (AID 1347083; calls by dose curve; tested in HEK293 reporter line; also: series mostly up to about 57 µM; nearly all actives have a fitted effect of over 80% in size)
[3] = qHTS for Inhibitors of the Functional Ribonucleoprotein Complex (vRNP) of Lymphocytic Choriomeningitis Arenaviruses (LCMV): Viability assay - alamar blue signal for LCMV Primary Screen (AID 1347085; calls by dose curve; tested in HEK293 reporter line; also: series mostly up to about 57 µM; nearly all actives have a fitted effect of over 80% in size)
[4] = biological target: Nucleoprotein (Lymphocytic choriomeningitis virus (strain Armstrong)) (UniProt P09992); assay: qHTS for Inhibitors of the Functional Ribonucleoprotein Complex (vRNP) of Lymphocytic Choriomeningitis Arenaviruses (LCMV): LCMV Primary Screen - GLuc reporter signal (AID 1347086; calls by dose curve; also: series mostly up to about 57 µM; nearly all actives have a fitted effect of over 70% in size)
Sequence of Nucleoprotein (Lymphocytic choriomeningitis virus (strain Armstrong)) (P09992 whole entry, looked up): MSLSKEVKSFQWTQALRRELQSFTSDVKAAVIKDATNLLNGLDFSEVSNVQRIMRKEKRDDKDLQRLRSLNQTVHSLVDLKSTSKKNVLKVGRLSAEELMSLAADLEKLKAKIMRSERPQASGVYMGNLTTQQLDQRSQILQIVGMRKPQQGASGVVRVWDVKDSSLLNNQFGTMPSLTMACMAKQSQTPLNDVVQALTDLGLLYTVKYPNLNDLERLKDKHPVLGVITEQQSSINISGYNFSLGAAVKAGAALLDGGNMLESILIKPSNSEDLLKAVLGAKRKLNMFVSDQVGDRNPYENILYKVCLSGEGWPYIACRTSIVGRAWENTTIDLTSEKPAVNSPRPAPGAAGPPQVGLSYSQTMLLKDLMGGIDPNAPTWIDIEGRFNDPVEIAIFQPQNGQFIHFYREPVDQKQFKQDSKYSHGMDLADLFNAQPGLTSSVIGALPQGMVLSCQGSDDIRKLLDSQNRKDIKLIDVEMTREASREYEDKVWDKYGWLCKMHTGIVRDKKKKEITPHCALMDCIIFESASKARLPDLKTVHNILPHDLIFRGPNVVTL

[5] = qHTS of pediatric cancer cell lines to identify multiple opportunities for drug repurposing: Primary screen for TC32 cells (AID 1347089); also: nearly all actives have a fitted effect of over 60% in size
Procedure, shortened: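 Measured quantity: luminescence from CellTiter-Glo, reflecting metabolically active TC32 cells following 48 h of compound. Curves came straight from multi-point titrations, with 8 or 11 points in primary and 11 in confirmatory screening.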

[6] = qHTS of pediatric cancer cell lines to identify multiple opportunities for drug repurposing: Primary screen for DAOY cells (AID 1347090); also: series mostly up to about 46 µM; nearly all actives have a fitted effect of over 55% in size
Procedure, shortened: (§1)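 Cell viability, CellTiter-Glo luminescence; 500-1,000 cells/well, 8- or 11-point titration, 48 h compound exposure at 37 degrees C, 5% CO2. Controls: DMSO neutral, bortezomib 2.3 µM final as positive.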

[7] = qHTS of pediatric cancer cell lines to identify multiple opportunities for drug repurposing: Primary screen for A673 cells (AID 1347092); also: nearly all actives have a fitted effect of over 45% in size
Procedure, shortened: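 Cells are plated, rested 5 h, dosed by pintool, incubated 48 h, then lysed with CellTiter-Glo and read by luminescence. DMSO is the neutral control; bortezomib at 2.3 uM final is the positive control.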

[8] = qHTS of pediatric cancer cell lines to identify multiple opportunities for drug repurposing: Primary screen for NB-EBc1 cells (AID 1347095)
Procedure, shortened: (§2)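 CRCs from 8- or 11-point titrations (lowest final 0.59 nM NPC, 0.78 nM MIPE). Cell viability: CellTiter-Glo after 48 h incubation, 15 min room-temperature development, luminescence imaging.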

[9] = qHTS of pediatric cancer cell lines to identify multiple opportunities for drug repurposing: Primary screen for U-2 OS cells (AID 1347096); also: nearly all actives have a fitted effect of over 50% in size
Procedure, shortened: (§3)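 Cells (500-1,000/well) rested 5 h, then received compounds for 48 h; metabolically active cells were measured by CellTiter-Glo luminescence. Final concentrations spanned up to 46 µM (MIPE, 11-point) or 0.59 nM-46 µM (NPC, 8-point) in primary screens, 11-point in follow-ups.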

[10] = qHTS of pediatric cancer cell lines to identify multiple opportunities for drug repurposing: Primary screen for NB1643 cells (AID 1347099); also: nearly all actives have a fitted effect of over 50% in size
Procedure, shortened: as §2

[11] = qHTS of pediatric cancer cell lines to identify multiple opportunities for drug repurposing: Primary screen for LAN-5 cells (AID 1347100)
Procedure, shortened: as §3

[12] = qHTS of pediatric cancer cell lines to identify multiple opportunities for drug repurposing: Primary screen for SJ-GBM2 cells (AID 1347091)
Procedure, shortened: as §1

[13] = qHTS of pediatric cancer cell lines to identify multiple opportunities for drug repurposing: Primary screen for BT-37 cells (AID 1347094); also: series mostly up to about 57 µM
Procedure, shortened: as §2

[14] = qHTS of pediatric cancer cell lines to identify multiple opportunities for drug repurposing: Primary screen for Saos-2 cells (AID 1347097); also: nearly all actives have a fitted effect of over 40% in size
Procedure, shortened: as §2

[15] = qHTS of pediatric cancer cell lines to identify multiple opportunities for drug repurposing: Primary screen for SK-N-SH cells (AID 1347098); also: nearly all actives have a fitted effect of over 65% in size
Procedure, shortened: as §3

[16] = qHTS of pediatric cancer cell lines to identify multiple opportunities for drug repurposing: Primary screen for SK-N-MC cells (AID 1347093); also: series mostly up to about 46 µM
Procedure, shortened: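 Metabolically active cells were quantified by ATP-dependent luminescence (CellTiter-Glo, 15 min at room temperature) following 48 h treatment. Cells had been plated at 500-1,000 per well and settled for 5 h beforehand.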

Measured: Potency

CC(CC(C#N)(c1ccccc1)c1ccccc1)N(C)C (configuration not stated)
inactive: [1] | [2] | [3] | [4] | [5] | [6] | [7] | [8] | [9] | [10] | [11]

CC(=O)OC1(c2ccccc2)CCN(CCc2ccccc2)CC1
inactive: [1] | [2] | [3] | [4] | [5] | [6] | [9] | [10]

CCOC(=O)C(c1c(O)c2ccccc2oc1=O)c1c(O)c2ccccc2oc1=O
inactive: [1] | [2] | [3] | [4] | [5] | [12] | [7] | [13] | [8] | [9] | [14] | [15] | [10] | [11]

CC(C)=CCN1CC[C@@]2(C)c3cc(O)ccc3C[C@@H]1[C@@H]2C
inactive: [1] | [2] | [3] | [4] | [5] | [6] | [8] | [15] | [10] | [11]

C[C@H]1CNCCc2ccc(Cl)cc21
inactive: [1] | [2] | [3] | [4] | [5] | [12] | [7] | [16] | [13] | [8] | [9] | [14] | [15] | [10] | [11]

C[C@]12C=CC(=O)C=C1CC[C@@H]1[C@@H]2CC[C@@]2(C)[C@H]1CC[C@]2(C)O
inactive: [1] | [2] | [3] | [4] | [5] | [6] | [13] | [9] | [15] | [11]

COc1ccc(OC)c(CC(C)N)c1 (configuration not stated)
inactive: [1] | [2] | [3] | [4] | [5] | [12] | [16] | [13] | [8] | [9] | [14] | [15] | [10] | [11]

C=CCOC(Cn1ccnc1)c1ccc(Cl)cc1Cl (configuration not stated)
inactive: [1] | [2] | [3] | [4] | [5] | [12] | [16] | [13] | [8] | [9] | [14] | [15] | [10] | [11]

CC1N=C(N)OC1c1ccccc1 (configuration not stated)
inactive: [1] | [2] | [3] | [4] | [5] | [12] | [7] | [16] | [13] | [8] | [14] | [15] | [11]

COP(=S)(OC)Oc1ccc(S(N)(=O)=O)cc1
inactive: [1] | [2] | [3] | [4] | [5] | [12] | [16] | [13] | [8] | [9] | [14] | [15] | [10] | [11]

CCOC(=O)C1(c2ccccc2)CCN(CCc2ccc(N)cc2)CC1
inactive: [1] | [2] | [3] | [4] | [5] | [12] | [7] | [16] | [13] | [8] | [14] | [15] | [10] | [11]
